We go through 91 molecules from PubChem BioAssay AID485346 (Sanford-Burnham Center for Chemical Genomics, 2010).

By inhibition is commonly meant the change of the read-out against control, counted positive when it falls.

The campaign covered roughly 330,000 compounds. About 10,000 (3%) were called active. What follows is part of a selection rich in actives, with near analogues and random picks from the rest. A number with no mark means an inactive call.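 How the source made its calls: active means inhibition of at least 50% at 8 µM in the primary screen; inactive means the rest.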

Sequence of Protein Mdm4 (Homo sapiens) + E3 ubiquitin-protein ligase Mdm2 (Homo sapiens) (O15151 whole entry, looked up): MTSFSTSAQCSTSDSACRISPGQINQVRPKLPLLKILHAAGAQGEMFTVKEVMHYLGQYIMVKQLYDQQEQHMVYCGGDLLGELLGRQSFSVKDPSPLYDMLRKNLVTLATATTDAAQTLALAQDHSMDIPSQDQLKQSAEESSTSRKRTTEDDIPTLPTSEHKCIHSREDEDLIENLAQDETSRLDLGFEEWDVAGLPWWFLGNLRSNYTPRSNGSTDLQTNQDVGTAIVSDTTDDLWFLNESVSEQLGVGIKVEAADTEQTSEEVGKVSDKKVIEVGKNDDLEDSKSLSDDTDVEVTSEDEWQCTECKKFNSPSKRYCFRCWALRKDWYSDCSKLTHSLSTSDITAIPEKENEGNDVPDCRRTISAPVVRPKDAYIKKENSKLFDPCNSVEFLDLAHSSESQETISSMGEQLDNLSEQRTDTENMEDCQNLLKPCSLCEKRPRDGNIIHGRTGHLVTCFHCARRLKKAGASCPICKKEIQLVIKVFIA
Sequence of Protein Mdm4 (Homo sapiens) + E3 ubiquitin-protein ligase Mdm2 (Homo sapiens) (Q00987 whole entry, looked up): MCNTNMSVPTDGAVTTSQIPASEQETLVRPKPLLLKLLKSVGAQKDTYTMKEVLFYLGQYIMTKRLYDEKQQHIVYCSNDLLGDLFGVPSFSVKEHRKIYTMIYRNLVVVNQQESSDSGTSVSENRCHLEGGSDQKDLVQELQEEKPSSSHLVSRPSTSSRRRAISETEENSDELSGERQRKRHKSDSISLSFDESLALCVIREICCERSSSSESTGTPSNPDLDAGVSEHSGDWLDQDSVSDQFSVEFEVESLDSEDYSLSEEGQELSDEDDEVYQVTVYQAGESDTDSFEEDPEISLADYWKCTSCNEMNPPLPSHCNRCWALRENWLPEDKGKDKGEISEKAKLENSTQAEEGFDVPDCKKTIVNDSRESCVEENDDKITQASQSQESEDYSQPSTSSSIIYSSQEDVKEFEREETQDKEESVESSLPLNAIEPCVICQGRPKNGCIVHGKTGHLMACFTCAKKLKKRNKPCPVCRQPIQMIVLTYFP

The experiment addresses Protein Mdm4 (Homo sapiens) + E3 ubiquitin-protein ligase Mdm2 (Homo sapiens) (UniProt O15151+Q00987). The experiment in a line: inhibitors of human Mdm2-MdmX association, primary screen, cell-based, luminescence, split luciferase, SaOS-2, uHTS (AID 485346). As to conditions: SaOS-2 split-luciferase Mdm2/MdmX complementation, at 8 µM, stronger effect = higher value.
`O=C(CSc1nccn1-c1cccc(F)c1)NC1CCCC1`: the inhibition is 6.79%. `CCCCCCSc1ccc([C@@H]2[C@H]3C(=O)N(CC)C(=O)[C@H]3[C@]3(C(=O)OC)CCCCN23)cc1`: the inhibition was 29.8%.

In the case of `CC(=O)Nc1ccc(S(=O)(=O)N(CCc2ccccc2)CC(=O)N/N=C/c2ccc(C(=O)O)cc2)cc1`, the inhibition was -1.72%. `Cc1ccc(-n2c(SCC(=O)NCc3ccc4c(c3)OCO4)nnc2-c2cccnc2)c(C)c1`: the inhibition was 1.7%.

As to `Cc1[nH]c(C)c(S(=O)(=O)N2CCN(c3cccc(C(F)(F)F)c3)CC2)c1C(=O)N1CCCCC1`, the inhibition was 76.3% (active).

For the molecule `CCn1c(SCC(=O)Nc2cc(C)ccc2C)nnc1-c1cnccn1`, the inhibition was -18.6%. On to `CC(C)c1ccc(-c2noc(C3CCCN(S(C)(=O)=O)C3)n2)cc1` (stereo unspecified), for which the inhibition is 2.01%. For the molecule `CC[C@H]1OC(=O)[C@H](C)[C@@H](O[C@H]2C[C@@](C)(OC)[C@@H](O)[C@H](C)O2)[C@H](C)[C@@H](O[C@@H]2O[C@H](C)C[C@H](N(C)C)[C@H]2O)[C@](C)(O)C[C@@H](C)[C@@H]2N[C@@H](COCCOC)O[C@H]([C@H]2C)[C@]1(C)O`, the inhibition is -10.6%.

Consider `C/C(=N\NC(=O)c1ccc(C)cc1)C1C(=O)c2ccccc2C1=O`, for which the inhibition is 1.09%. With `Cc1ccc2c(cnn2C(=O)CCC(=O)NC2CCCC2)c1`, the inhibition was 7.95%.

In the case of `CN(CC1CCCO1)S(=O)(=O)c1ccc(C(=O)Nc2ccc(F)cc2)cc1` (stereo unspecified), the inhibition is 14.6%.

On to `Cc1noc(C)c1-c1ccc2ncnc(NC(C)c3ccco3)c2c1` (stereo unspecified), for which the inhibition was 83.9% (active). Regarding `CCCn1nc(C(=O)NNC(=O)CSCC(=O)Nc2cc(C)on2)c2ccccc2c1=O`, the inhibition was -23.6%. As to `CCn1c(O)c(N=NC(=O)c2cccc(S(=O)(=O)N3CCCCC3)c2)c2ccccc21`, the inhibition was 51% (active). Consider `CC(NC(=O)c1ccccc1F)c1cccc2ccccc12` (stereo unspecified), for which the inhibition is 3.89%. On to `NNC(=O)c1ccc(COCC(F)(F)C(F)F)cc1`, for which the inhibition is 6.42%. The figure for `O=C1C(C=NCC2CCCO2)=C(O)c2ccccc21` (stereo unspecified) is -17%; for `Nc1nonc1-n1nnc(C(=O)N/N=C\c2ccncc2)c1CN1CCCCC1` it is 3.58%. Consider `COc1ccc(NC(=O)[C@H](NC(=O)[C@@H]2Cc3ccccc3CN2)c2ccccc2)cc1`, for which the inhibition was -1.06%. Consider `O=C(CN1C(=O)c2ccccc2S1(=O)=O)N1CCc2ccccc21`, for which the inhibition was 68% (active).

As for `Cc1nc(C)c(C(=O)N(c2ccc(C)c(C)c2)C(C(=O)NCc2ccco2)c2ccccc2)s1` (stereo unspecified), the inhibition is -6.49%. Consider `Cc1ccc(NNC(=O)C2CCC2)cc1C`, for which the inhibition is -2.12%. The figure for `CC1CC(C)CN(C(=O)CSc2ccsc2[N+](=O)[O-])C1` (stereo unspecified) is -7.54%. For `Cc1ccc(CN2CCC(N3CCC(C(=O)NCC4CCCO4)CC3)CC2)o1` (stereo unspecified), the inhibition was 1.75%. Consider `Cc1ccc(S(=O)(=O)N2CC(O)C[C@H]2C(=O)OCC(=O)Nc2ccc(N3CCOCC3)cc2)cc1C` (stereo partly specified), for which the inhibition was 31.1%. As for `O=C(CCCN1C(=O)/C(=C/c2cccs2)SC1=S)Nc1ccc(O)cc1`, the inhibition was 62.6% (active). For the molecule `Clc1ccc(Cn2ncc3c(NCc4cccnc4)ncnc32)cc1`, the inhibition was 20.9%.

On to `COc1ccc(-c2cn3ccc(C)cc3n2)cc1`, for which the inhibition is 33.6%.

Turning to `O=c1c2c3c(sc2n(CCN2CCCC2)c(=O)n1Cc1ccccc1)CCCCC3`, the inhibition was 28.5%. For the molecule `Cc1ccc(S(=O)(=O)Nc2ccc3ncccc3c2)cc1`, the inhibition is 19.7%.

For the molecule `Cc1cc(C(=O)O)c(S(C)(=O)=O)s1`, the inhibition is 24.5%.

Turning to `Cn1c2c(c(=O)n(C)c1=O)C(c1cccc(F)c1)C(C#N)=C(N)O2` (stereo unspecified), the inhibition is -0.62%. `Cc1ccsc1/C=N/Nc1ccc(Cl)nn1`: the inhibition is -10.7%.

In the case of `CCCc1nc2oc3c(OCC)ncnc3c2c2c1COC(C)(C)C2`, the inhibition was -1.2%.

As for `Cc1cccc(NC(=O)c2cccc(S(=O)(=O)N3CCCC3)c2)n1`, the inhibition was -8.96%. The figure for `CCN(C[C@H]1N[C@@](Cc2ccccc2)(C(=O)OC)[C@H]2C(=O)N(Cc3ccccc3)C(=O)[C@@H]12)C(=O)c1ccc(C)cc1` is 0.772%; for `O=C(Cc1nc2ccccc2[nH]c1=O)c1ccc(Cl)cc1` it is -186%. As for `COc1ccc(/C=C/c2nnc(NC(=O)C(C)C)s2)cc1`, the inhibition was 18.7%.

For `O=c1c2ccccc2nc(N/N=C/c2ccccc2)n1O`, the inhibition was -0.971%. With `Cc1noc(C)c1S(=O)(=O)N(C)C[C@H]1Oc2c(NC(=O)Nc3ccc4c(c3)OCO4)cccc2C(=O)N([C@H](C)CO)C[C@@H]1C`, the inhibition was 23.1%. In the case of `C/C(=N\NC(=O)c1ccc(CSc2nc(C)cc(C)n2)cc1)C1CCCCC1`, the inhibition was 11.2%.

As for `O=C(/C=C/c1ccc(Cl)cc1)Nc1ccc(S(=O)(=O)Nc2ncccn2)cc1`, the inhibition was 0.48%.

Turning to `Cc1nc(/N=C(\N)NC(=O)NC2CCCCC2)nc2ccccc12`, the inhibition is 53% (active). Take `COc1ccc(C)cc1NC(=O)CCCN1C(=O)NC(C)(C)C1=O`: the inhibition was 7.88%. Regarding `C/C(=N\NC(=S)NCc1ccccc1)c1ccc(Cl)cc1`, the inhibition is 12.3%. With `CCOc1ccc(CN2CCC(n3nccc3NC(=O)C3CC3)CC2)cc1CO`, the inhibition is 20%. As for `CCOc1ccc2[nH]c(=O)c(CN(CCCO)S(=O)(=O)c3ccc(F)cc3)cc2c1`, the inhibition was -3.41%.

As for `CCOC(=O)/C=C/C(=O)OCC(=O)NC(c1ccccc1)c1ccccc1`, the inhibition is 69.4% (active). On to `Cc1ccc(Nc2nc(N3CCOCC3)nc(N3CCOCC3)n2)cc1Cl`, for which the inhibition is 48.2%. As for `Cc1ccc(/C=C/C(=O)OCC(=O)Nc2cccnc2Cl)cc1`, the inhibition was 7.79%. The figure for `O=C1[C@H]2[C@@H](c3ccc(F)cc3)N3C(=O)N(c4ccc(C(F)(F)F)cc4)C(=O)[C@@]3(Cc3ccccc3)[C@H]2C(=O)N1C1CCCCC1` is 95.3% (active); for `CC(C)C(=O)Nc1ccc2oc(=O)ccc2c1` it is 3.99%; for `CCOc1ccc(Nc2nc(Cl)nc(N3CCN(c4ccc(OC)cc4)CC3)n2)cc1` it is 7.3%.

Regarding `Cc1ccc(/C=C2/SC(=S)N(CCC(=O)NCCCN3CCOCC3)C2=O)cc1`, the inhibition was -3.05%. Consider `COc1ccc(/C=C/C(=O)N2CCCC2)cc1OC`, for which the inhibition is 5.87%. The figure for `CC1Cc2ccccc2N1S(=O)(=O)c1cccc(C(=O)OCC(=O)N2CCOCC2)c1` (stereo unspecified) is 9.37%; for `CCN(CC)C(=O)Cn1cc(S(=O)(=O)CC(=O)NCc2ccc3c(c2)OCO3)c2ccccc21` it is 15.5%. With `CC(C)Cc1ccc(C(C)C(=N)N)cc1` (stereo unspecified), the inhibition was -18.4%. For `CC1CC(=S)Nc2ccccc2N1Cc1ccccc1` (stereo unspecified), the inhibition was 18.7%. In the case of `COc1ccc(CN(C)C(=O)c2cc(-c3ccc(C)cc3C)nc3ccccc23)c(OC)c1OC` it was 68.6% (active); in that of `COCCCN1C(=O)C(=O)/C(=C(/O)c2ccc(S(=O)(=O)N3CCOCC3)cc2)C1c1ccc(F)cc1` (stereo unspecified), -23.9%. The figure for `CCC(C)Sc1nc2c(c(=O)[nH]c(=O)n2C)n1CC(O)COc1cccc2ccccc12` (stereo unspecified) is 16.9%; for `CCOCCn1c(-c2ccccc2)nc2ccccc21` it is 21.2%; for `Cc1ccc2sc(N(CCN(C)C)C(=O)/C=C/c3cccs3)nc2c1C` it is 52.3% (active).

`CNC(=O)c1ccsc1NC(=O)c1ccc(S(=O)(=O)N2CCc3ccccc32)cc1`: the inhibition is 38%. In the case of `NC(=O)CC(NC(=O)Cc1ccc(Br)cc1)c1ccc(NC2CC3CCC2C3)c([N+](=O)[O-])c1` (stereo unspecified), the inhibition is 9.79%. In the case of `COC(=O)c1c(NC(=O)COc2ccc(Cl)cc2Cl)sc2c1CC(C)(C)NC2(C)C`, the inhibition is 100% (active).

As for `CC(=O)Nc1ccc(/C=C/C(=O)c2ccccc2)cc1`, the inhibition is -7.03%. In the case of `CC(C)N1CCc2c(sc(NC(=O)Cc3ccccc3)c2C#N)C1` it was -40.8%; in that of `Clc1cccc(Cl)c1OCCOCCNCc1ccccc1`, 89.2% (active); in that of `COc1ccc(CCNc2ncnc3nc[nH]c23)cc1OC`, 18.1%. Take `C=CCn1c(=S)[nH]c2nc3c(cc2c1=O)COC(C)(C)C3`: the inhibition is -32.6%. With `CCOc1ccccc1OCCCNCc1ccccc1`, the inhibition is -6.93%. Regarding `CC(NC(=O)COC(=O)c1ccc2ccccc2n1)c1ccccc1` (stereo unspecified), the inhibition is -14.1%. For the molecule `Cc1cc(NC(=O)CSc2ncc(C(F)(F)F)cc2Cl)no1`, the inhibition is 6.3%. Turning to `Cc1cccc(NC(=O)Nc2cccc(Oc3c(F)c(F)c(F)c(F)c3F)c2)c1`, the inhibition is 74.3% (active).

As for `CCn1c(CSCc2c(Cl)cccc2Cl)n[nH]c1=S`, the inhibition was 7.91%. As for `O=C(Cn1nnc(-c2ccccc2)n1)N/N=C/c1ccc(-c2ccc(Cl)cc2)o1`, the inhibition was 69.4% (active).

Regarding `CCCC(=O)Nc1nc2ccc(NC(=O)c3cccnc3)cc2s1`, the inhibition was 56.4% (active). As to `Cn1c(Nc2cccc(Cl)c2)nc2ccccc21`, the inhibition was -18.1%. Consider `Cc1cc(O)c(C(=O)/C=C/c2c(F)c(F)c(F)c(F)c2F)c(=O)o1`, for which the inhibition was 8.23%.

With `O=C(CN1C(=O)c2cccnc2Oc2ccc(Cl)cc21)Nc1ccc(F)cc1`, the inhibition was 7.52%. For `Cc1ccc(S(=O)(=O)Nc2ccc(F)c(S(=O)(=O)N3CCOCC3)c2)cc1`, the inhibition was 29.4%. In the case of `COc1ccc(N2CC(NS(=O)(=O)c3ccc4ccccc4c3)CC2=O)cc1` (stereo unspecified) it was 4.41%; in that of `CCc1nc2sc3c(Cl)ncnc3c2c2c1CCCC2`, 64.4% (active). With `Cc1nn2c(NCCN(C)C)c3c(nc2c1-c1ccccc1)CCC3`, the inhibition was 1.13%. As to `CCCC(O)(CCC)C(=O)NN(C(=O)CCl)c1cccc(C)c1`, the inhibition is 94% (active). For `COc1cc(C#Cc2ccc3cc(CCCO)oc(=O)c3c2)cc(OC)c1`, the inhibition was 38.9%. Turning to `O=C(c1ccc[nH]c1=S)N1CCN(S(=O)(=O)c2ccc(Br)cc2Cl)CC1`, the inhibition is 2.6%. `O=C(COC(=O)c1ccncc1)Nc1ccc2c(c1)OCO2`: the inhibition was -1.34%.

As to `CCOC(=O)c1c(-c2ccc(C)cc2)csc1/N=C(\C)C1=C(O)c2ccccc2C1=O`, the inhibition is 63.4% (active).
